# Data taken from the supplement of paper PMC6897291.
# System: RIVA
# Assay: growth inhibition by drug alone (1 - RLU/untreated control) (fraction); higher = stronger inhibition
# Conditions: 177Lu-lilotomab satetraxetan 0 ug/ml
# Description: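 RIVA (RI-1) ABC-DLBCL cells were pretreated or not for 18 h with 0.5 ug/ml 177Lu-lilotomab satetraxetan (600 MBq/mg), washed and seeded (3000 cells/well) on 384-well plates pre-printed with the Selleck Cambridge Cancer Compound library. Viability was read by RealTime-Glo luminescence on days 3-6 after seeding. Effect = 1 - RLU/mean RLU of the 48 untreated no-drug control wells per plate; Bliss score = (M-E)/(1-Fa).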
Compound,"growth inhibition by drug alone (10 nM, time (day): 3)","growth inhibition by drug alone (10 nM, time (day): 4)","growth inhibition by drug alone (10 nM, time (day): 5)","growth inhibition by drug alone (10 nM, time (day): 6)","growth inhibition by drug alone (100 nM, time (day): 3)","growth inhibition by drug alone (100 nM, time (day): 4)","growth inhibition by drug alone (100 nM, time (day): 5)","growth inhibition by drug alone (100 nM, time (day): 6)"
O=C(O)c1ccc(-c2c[nH]c3ncc(-c4ccccc4)cc23)cc1C1CCCC1,-0.0813,-0.122,-0.138,-0.797,-0.515,-0.371,-0.364,-0.433
O=C1NC(=O)/C(=C\c2cccc(C(F)(F)F)c2)S1,-0.238,-0.269,-0.325,-0.41,-0.524,-0.503,-0.514,-0.584
CCCC(=O)[O-].[Na+] [Sodium butyrate],-0.23,-0.252,-0.304,-0.546,-0.245,-0.343,-0.3,-0.374
Cc1[nH]c(/C=C2\C(=O)Nc3ccc(S(=O)(=O)Cc4c(Cl)cccc4Cl)cc32)c(C)c1C(=O)N1CCC[C@@H]1CN1CCCC1,-0.0942,-0.161,-0.228,-0.375,-0.272,-0.354,-0.323,-0.456
Cc1cc(Nc2cc(N3CCN(C)CC3)nc(/C=C/c3ccccc3)n2)n[nH]1,-0.27,-0.286,-0.318,-0.447,-0.354,-0.347,-0.369,-0.539
